# Assay results taken from ChEMBL document CHEMBL3988442, “University of Dundee, Small-Polar-MMV Screening Library” (2021).
# For some of these results: Potency and affinity values are given separately.
# Assays:
# Parameters in all cases: scale not given: direction of the effect not stated beside the values
# [1] = biological target: Protein translocase subunit SecA (Escherichia coli (strain K12)) (UniProt P10408); test: Assay to Identify E. coli SecA ATPase Inhibitors; type: functional; details: 30 µM
# [2] = biological target: T1, Ubiquitin-activating enzyme e1, putative (Leishmania donovani (strain BPK282A1)) (UniProt E9BSI1); test: Leishmania donovani Ubiquitin Activating Enzyme (LdE1); type: functional; details: 30 µM
# T1 sequence (whole entry): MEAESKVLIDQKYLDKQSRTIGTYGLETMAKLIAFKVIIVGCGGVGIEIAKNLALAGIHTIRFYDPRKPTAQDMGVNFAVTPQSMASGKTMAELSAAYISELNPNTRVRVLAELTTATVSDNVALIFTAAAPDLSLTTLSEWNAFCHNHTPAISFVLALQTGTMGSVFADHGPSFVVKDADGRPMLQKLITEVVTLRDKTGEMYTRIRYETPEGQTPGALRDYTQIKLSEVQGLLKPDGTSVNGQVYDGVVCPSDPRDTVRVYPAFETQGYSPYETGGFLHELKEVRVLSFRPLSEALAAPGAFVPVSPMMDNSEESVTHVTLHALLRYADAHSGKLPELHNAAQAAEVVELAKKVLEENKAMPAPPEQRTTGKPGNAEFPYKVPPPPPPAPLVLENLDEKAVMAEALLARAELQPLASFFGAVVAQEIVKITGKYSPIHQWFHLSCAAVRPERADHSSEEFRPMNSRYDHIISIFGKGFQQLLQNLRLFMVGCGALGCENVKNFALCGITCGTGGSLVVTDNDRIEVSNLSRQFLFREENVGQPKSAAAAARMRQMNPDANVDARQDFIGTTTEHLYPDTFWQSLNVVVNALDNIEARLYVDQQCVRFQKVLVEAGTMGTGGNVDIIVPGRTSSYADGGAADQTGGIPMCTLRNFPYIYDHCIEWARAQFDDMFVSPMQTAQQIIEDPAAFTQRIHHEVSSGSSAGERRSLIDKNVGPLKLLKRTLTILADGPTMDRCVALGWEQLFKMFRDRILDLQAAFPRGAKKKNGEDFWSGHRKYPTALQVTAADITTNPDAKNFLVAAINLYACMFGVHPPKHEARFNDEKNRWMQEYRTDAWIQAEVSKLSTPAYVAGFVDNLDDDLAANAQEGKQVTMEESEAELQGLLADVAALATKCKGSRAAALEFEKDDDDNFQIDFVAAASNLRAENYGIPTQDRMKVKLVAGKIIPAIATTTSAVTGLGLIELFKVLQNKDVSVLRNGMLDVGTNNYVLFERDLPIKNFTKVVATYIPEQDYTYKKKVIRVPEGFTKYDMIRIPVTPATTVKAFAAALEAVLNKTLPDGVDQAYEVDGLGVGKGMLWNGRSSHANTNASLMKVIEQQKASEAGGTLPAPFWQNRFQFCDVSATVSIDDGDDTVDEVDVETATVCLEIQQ
# [3] = biological target: AMP-activated protein kinase, AMPK (Homo sapiens) (UniProt P54646+O43741+P54619+Q9UGJ0+Q9Y478+Q13131+Q9UGI9); test: AMP-dependent Kinase enzyme assay. An in vitro enzyme assay that detects ADP turnover that is directly proportional to AMPK activity. This uses naive AMPK that is activated during the assay with MK-8722; type: functional; details: 30 µM
# [4] = biological target: Sialic acid-binding Ig-like lectin 9 (Homo sapiens) (UniProt Q9Y336); test: Hs-Siglec9 ALPHAscreen SOP 20170721; details: 10 µM
# Trypanosoma cruzi = test: Trypanosoma cruzi phosphomannomutase and mannose-1-phosphate guanylyltransferase assay; type: functional; details: 10 µM
# [5] = biological target: T2, Arginase-2, mitochondrial (Homo sapiens) (UniProt P78540); test: in vitro enzyme assay to detect the production of urea directly proportional to the activity of Arginase II; type: functional; details: 33.3 µM; further: in the data most compounds retested in dose-response had high values
# T2 sequence (whole entry): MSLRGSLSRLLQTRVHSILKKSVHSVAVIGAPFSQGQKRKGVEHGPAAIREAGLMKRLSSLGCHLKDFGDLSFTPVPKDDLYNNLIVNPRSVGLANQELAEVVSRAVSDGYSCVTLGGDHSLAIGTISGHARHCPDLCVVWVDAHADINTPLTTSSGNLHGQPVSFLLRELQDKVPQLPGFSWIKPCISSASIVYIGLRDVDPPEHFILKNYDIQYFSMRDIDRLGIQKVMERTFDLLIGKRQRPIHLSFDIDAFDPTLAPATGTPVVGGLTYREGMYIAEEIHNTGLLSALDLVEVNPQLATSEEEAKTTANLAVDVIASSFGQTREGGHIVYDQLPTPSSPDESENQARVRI
# [6] = biological target: T3, Proteasome subunit beta (Trypanosoma cruzi) (UniProt O96673); test: Trypanosoma cruzi proteasome chymotrypsin-like activity (TcProtChymo) assay.; further: in the data most compounds retested in dose-response had high values; type: functional; details: 9.37 µM
# T3 sequence (whole entry): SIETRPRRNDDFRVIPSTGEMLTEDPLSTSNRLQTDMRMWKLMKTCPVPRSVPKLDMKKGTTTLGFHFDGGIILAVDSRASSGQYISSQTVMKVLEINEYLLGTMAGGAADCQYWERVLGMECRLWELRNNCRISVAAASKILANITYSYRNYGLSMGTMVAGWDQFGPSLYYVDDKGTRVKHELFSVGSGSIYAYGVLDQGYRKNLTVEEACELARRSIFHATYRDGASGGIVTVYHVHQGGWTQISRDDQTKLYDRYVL
# Homo sapiens = organism: Homo sapiens; test: To identify inhibition of the IFN signalling (Jak-Stat) pathway via expression of an eGFP reporter gene under the control of an IFN-stimulated response element (ISRE) containing MxA promoter.; type: functional; details: 30 µM
# [7] = biological target: T4, Tyrosyl-tRNA synthetase, putative (Trypanosoma cruzi (strain CL Brener)) (UniProt Q4DSP6); test: Trypanosoma cruzi tyrosyl tRNA synthetase (TcYRS) _High Tyrosine SOP; type: functional; details: 30 µM; further: in the data most compounds retested in dose-response had high values
# T4 sequence (whole entry): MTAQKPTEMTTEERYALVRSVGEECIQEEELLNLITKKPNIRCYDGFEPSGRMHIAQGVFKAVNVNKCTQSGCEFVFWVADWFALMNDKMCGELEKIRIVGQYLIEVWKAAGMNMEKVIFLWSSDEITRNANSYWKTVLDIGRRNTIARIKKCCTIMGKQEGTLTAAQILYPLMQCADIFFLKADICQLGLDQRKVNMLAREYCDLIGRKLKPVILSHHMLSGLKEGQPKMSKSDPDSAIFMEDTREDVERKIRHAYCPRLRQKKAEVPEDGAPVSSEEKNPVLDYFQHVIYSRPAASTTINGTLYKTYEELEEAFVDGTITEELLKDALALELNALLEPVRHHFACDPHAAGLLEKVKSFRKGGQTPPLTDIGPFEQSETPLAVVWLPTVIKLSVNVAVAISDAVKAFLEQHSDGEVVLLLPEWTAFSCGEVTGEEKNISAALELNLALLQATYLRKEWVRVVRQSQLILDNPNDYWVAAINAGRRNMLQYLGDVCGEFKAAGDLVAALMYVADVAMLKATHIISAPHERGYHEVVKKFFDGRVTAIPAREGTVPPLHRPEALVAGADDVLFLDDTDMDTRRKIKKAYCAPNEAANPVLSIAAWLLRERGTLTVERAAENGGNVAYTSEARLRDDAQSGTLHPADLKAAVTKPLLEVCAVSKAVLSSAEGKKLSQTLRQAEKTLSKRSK
# [8] = biological target: T4, Tyrosyl-tRNA synthetase, putative (Trypanosoma cruzi (strain CL Brener)); test: Trypanosoma cruzi tyrosyl tRNA synthetase (TcYRS) SOP; type: functional; details: 30 µM
# [9] = biological target: Chromo domain-containing protein 1 (Saccharomyces cerevisiae (strain ATCC 204508 / S288c) (Baker's yeast)) (UniProt P32657); test: ScCHD-1 Enzyme Inhibition Assay; type: functional; details: 30 µM; further: in the data most compounds retested in dose-response had high values
# Chain of Chromo domain-containing protein 1 (Saccharomyces cerevisiae (strain ATCC 204508 / S288c) (Baker's yeast)) (P32657 whole entry, the tested form may be a part): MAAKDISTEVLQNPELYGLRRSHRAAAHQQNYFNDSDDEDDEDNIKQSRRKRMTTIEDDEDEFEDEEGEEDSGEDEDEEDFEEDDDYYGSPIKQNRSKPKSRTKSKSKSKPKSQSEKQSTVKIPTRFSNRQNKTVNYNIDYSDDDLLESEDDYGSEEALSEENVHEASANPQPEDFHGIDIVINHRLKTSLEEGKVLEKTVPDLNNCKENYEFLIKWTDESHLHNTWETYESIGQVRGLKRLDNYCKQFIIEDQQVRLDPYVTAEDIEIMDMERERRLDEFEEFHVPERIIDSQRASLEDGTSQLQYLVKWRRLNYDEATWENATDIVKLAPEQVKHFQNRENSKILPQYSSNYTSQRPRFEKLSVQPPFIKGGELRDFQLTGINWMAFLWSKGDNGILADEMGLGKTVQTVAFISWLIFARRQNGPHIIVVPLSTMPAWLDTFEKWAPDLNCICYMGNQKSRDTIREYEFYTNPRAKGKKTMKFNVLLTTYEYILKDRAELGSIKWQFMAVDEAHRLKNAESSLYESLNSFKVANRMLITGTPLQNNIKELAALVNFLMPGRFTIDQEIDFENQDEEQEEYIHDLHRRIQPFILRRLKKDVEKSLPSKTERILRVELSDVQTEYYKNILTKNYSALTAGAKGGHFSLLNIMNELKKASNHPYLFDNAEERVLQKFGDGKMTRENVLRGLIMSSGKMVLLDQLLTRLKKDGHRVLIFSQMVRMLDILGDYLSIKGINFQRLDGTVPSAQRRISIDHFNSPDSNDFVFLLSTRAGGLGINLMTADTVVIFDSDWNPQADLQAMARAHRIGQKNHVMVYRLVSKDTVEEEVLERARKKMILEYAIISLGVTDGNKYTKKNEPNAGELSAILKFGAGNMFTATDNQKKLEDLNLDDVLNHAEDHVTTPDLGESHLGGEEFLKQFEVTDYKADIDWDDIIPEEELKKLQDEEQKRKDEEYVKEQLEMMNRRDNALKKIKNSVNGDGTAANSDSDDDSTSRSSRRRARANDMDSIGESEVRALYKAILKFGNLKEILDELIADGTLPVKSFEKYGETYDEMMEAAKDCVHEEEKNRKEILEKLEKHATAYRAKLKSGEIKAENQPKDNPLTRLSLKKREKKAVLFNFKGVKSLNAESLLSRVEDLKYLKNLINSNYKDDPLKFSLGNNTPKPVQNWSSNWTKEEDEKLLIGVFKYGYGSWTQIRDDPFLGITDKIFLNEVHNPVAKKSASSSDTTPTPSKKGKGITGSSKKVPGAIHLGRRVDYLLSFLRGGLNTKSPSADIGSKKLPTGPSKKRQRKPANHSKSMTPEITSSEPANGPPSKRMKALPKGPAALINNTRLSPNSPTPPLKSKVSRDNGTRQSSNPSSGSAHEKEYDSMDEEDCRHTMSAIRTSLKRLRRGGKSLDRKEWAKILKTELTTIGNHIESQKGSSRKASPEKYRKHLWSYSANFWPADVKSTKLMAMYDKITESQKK
# Chain of Protein translocase subunit SecA (Escherichia coli (strain K12)) (P10408 whole entry): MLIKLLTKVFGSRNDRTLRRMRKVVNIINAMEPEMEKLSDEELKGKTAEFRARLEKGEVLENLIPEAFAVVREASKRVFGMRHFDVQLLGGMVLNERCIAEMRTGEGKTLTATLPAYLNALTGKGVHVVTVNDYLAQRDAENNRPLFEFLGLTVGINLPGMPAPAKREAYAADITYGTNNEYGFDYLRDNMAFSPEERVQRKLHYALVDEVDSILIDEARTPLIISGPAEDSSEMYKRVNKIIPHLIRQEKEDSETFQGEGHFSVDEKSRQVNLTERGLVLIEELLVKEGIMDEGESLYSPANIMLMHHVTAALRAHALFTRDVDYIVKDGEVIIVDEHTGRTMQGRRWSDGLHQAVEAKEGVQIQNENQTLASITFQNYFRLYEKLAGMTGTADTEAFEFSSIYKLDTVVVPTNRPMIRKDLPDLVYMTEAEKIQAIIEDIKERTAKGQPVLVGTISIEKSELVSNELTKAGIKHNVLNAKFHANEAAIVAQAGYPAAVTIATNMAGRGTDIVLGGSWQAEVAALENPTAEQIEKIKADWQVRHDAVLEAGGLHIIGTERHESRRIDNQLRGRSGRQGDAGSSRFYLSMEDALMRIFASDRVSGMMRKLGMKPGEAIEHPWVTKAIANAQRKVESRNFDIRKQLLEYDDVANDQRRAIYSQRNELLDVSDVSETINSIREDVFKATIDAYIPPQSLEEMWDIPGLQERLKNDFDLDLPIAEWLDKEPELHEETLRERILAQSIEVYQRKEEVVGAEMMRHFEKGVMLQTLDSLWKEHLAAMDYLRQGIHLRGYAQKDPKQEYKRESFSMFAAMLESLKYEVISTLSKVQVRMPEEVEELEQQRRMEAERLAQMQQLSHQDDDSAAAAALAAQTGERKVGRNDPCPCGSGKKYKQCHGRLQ
# Chain of Sialic acid-binding Ig-like lectin 9 (Homo sapiens) (Q9Y336 whole entry): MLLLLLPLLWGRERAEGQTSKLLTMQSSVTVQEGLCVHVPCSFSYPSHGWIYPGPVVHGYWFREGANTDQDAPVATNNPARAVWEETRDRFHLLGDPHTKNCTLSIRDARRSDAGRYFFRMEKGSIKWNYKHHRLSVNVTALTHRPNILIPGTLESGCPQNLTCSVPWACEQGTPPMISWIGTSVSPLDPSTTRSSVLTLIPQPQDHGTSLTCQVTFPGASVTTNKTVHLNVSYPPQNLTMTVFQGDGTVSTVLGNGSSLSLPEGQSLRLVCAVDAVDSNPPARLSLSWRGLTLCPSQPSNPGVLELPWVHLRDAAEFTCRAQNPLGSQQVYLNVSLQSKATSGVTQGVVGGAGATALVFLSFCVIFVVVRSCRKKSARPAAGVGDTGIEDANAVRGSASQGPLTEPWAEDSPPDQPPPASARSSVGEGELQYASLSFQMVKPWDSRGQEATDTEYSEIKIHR
SMILES,Percent Effect [1],Percent Effect [2],Percent Effect [3],Percent Effect [4],Percent Effect (Trypanosoma cruzi),Percent Effect [5],Percent Effect [6],Percent Effect (Homo sapiens),Percent Effect [7],Percent Effect [8],Percent Effect [9]
Cc1ncnc2c1CCN(Cc1cccs1)CC2,-2.76%,8%,10%,-1.57%,-6.18%,-55.7%,-1.2%,10.4%,8.33%,7.5%,-6.96%
Cc1cnn(CCCNC(=O)N2CCCCC(N3CCCC3)C2)c1 (stereo not given),-2.45%,15.8%,0.679%,7.49%,3.19%,4.21%,15.5%,8.88%,8.33%,19.5%,-2.25%
O=C(c1cc(Cl)c2c(c1)OCO2)N1CCN(c2nccs2)CC1,-3.24%,11%,-2.85%,1.89%,2.55%,3.18%,7.45%,3.79%,7.53%,15%,-3.25%
O=C(NCCNc1ncccn1)N1CCSCC1,-0.808%,13.5%,-7.4%,9.38%,3.87%,-5.21%,7.39%,11.3%,5.42%,16.1%,-9.99%
Cc1ncsc1C(=O)NC1CCN(CC(=O)NCc2ccccc2)CC1,-3.36%,13.2%,0.646%,1.72%,2.71%,-1.8%,7.02%,-2.18%,9.36%,16.1%,-2.75%
CN(CC(=O)N1CCN(c2ncccn2)CC1)c1ccc(Cl)cn1,0.47%,8.11%,-0.12%,10.1%,5.79%,14.3%,9.83%,16.3%,4.76%,14.6%,-1.14%
O=C(c1cnc(C2CC2)s1)N1CCCCC1Cn1cccn1 (stereo not given),-2.96%,1.27%,4.54%,-0.611%,-1.13%,-3.23%,12.9%,-2.91%,2.08%,7.59%,-0.92%
Cn1ccc(C(=O)N2CCCC(Cc3cccc4ncccc34)C2)n1 (stereo not given),-7.55%,14.9%,-6.32%,5%,4.74%,-4.41%,7.33%,49.9%,3.23%,-6.49%,-12%
COc1ncccc1NC(=O)C1CC(=O)N(Cc2ccccn2)C1 (stereo not given),-1.71%,10.5%,4.85%,-1.28%,-4.97%,-2.37%,22.3%,-2.21%,4.25%,13%,-2.98%
CCOc1ccc(C#N)cc1NCC(=O)Nc1cc(C)no1,-6.06%,17.7%,-5.05%,-0.0832%,3.68%,-7.99%,4.34%,-2.7%,3.45%,-130%,-5.12%
Cc1ccoc1C(=O)N1CCO[C@H]2[C@H](OCCN(C)C)CC[C@@H]21,0.717%,5.33%,0.186%,15.6%,-2.7%,-56.5%,5.98%,-12.8%,2.08%,10%,-3.32%
Cc1ccc(C(=O)N2CCN(C(=O)NC(C)Cn3ccnc3)CC2)o1 (stereo not given),-1.19%,10.5%,2.03%,13.1%,3.38%,2.3%,4.51%,18.1%,3.43%,19.5%,-13.5%
CCN1CCOC(CNCc2ccccc2OCC(=O)N(C)C)C1 (stereo not given),-1.78%,0%,-9.78%,0.0919%,8.31%,-2.88%,-4.32%,-7.21%,1.48%,13.6%,-2.56%
CCOCCC(=O)N1CCCN(Cc2csc(CC)n2)CC1,-0.651%,3.8%,1.45%,3.57%,-1.74%,2.37%,25.7%,7.51%,6.25%,10.1%,-30.1%
O=C(c1cccc(Cn2ccnc2)c1)N1CCCC(n2ccnc2)C1 (stereo not given),-0.331%,16.2%,-8.78%,1.96%,5.11%,-2.4%,7%,29%,5.94%,25.6%,-6.66%
COCCN1CCC(NCc2cccnc2)C1 (stereo not given),-5.87%,-2.6%,-0.869%,-1.42%,-5.06%,2.49%,5.74%,16.6%,1.94%,-4.88%,-3.65%
O=C(NCC1CC1)c1nc(COc2ccc3c(c2)OCO3)no1,0.685%,4%,1.6%,-3.59%,-7.07%,-5.46%,15.5%,7.56%,4.23%,2.56%,-6.83%
Cc1nnc(SCC(=O)N2CCC3(CC2)c2ccccc2CC3O)o1 (stereo not given),-5.99%,13%,-6.65%,21.9%,6.79%,0%,7.49%,-5.03%,3.23%,16.1%,-7.51%
COCC(=O)N1CCCC1c1ccnc(Nc2cnccn2)n1 (stereo not given),-3.17%,12.2%,9.2%,8.04%,-0.395%,0.232%,10.3%,-10.9%,12.9%,22.1%,-7.89%
Cc1ccc([C@]2(O)CC[C@H]3CN(Cc4cc(C)c(O)c(C)c4)C[C@H]32)nc1,-2.94%,6.76%,23.7%,8.26%,-2.37%,-5.34%,8.58%,11.6%,0%,6.49%,-9.68%
